Assay [1] addresses rat Thyrotropin Releasing Hormone Receptor (TRH), Trhr (gene 25570) (UniProt Q01717). The experiment in a line: NVS_GPCR_rTRH: NovaScreen (NVS) G Protein-Coupled Receptor Assay for rat Thyrotropin Releasing Hormone Receptor (TRH) (AID 2283329).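 Further: hit means lower bound tracer signal versus DMSO baseline.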 An outline of the steps: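 Rat forebrain membrane prep, radioligand displacement, filter scintillation readout at 4 h. Single conc 25 uM, duplicate; actives retested as concentration series. DMSO = negative control/baseline.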

For assay [2], the target named is human Peripheral-type Benzodiazepine Receptor (PBR), TSPO (gene 706) (UniProt P30536). In words: NVS_MP_hPBR: NovaScreen (NVS) Membrane Protein Assay for human Peripheral-type Benzodiazepine Receptor (PBR) (AID 2283331).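 Further: hits reduce radioligand binding relative to DMSO baseline.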 The procedure, abridged:
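Human colonic cell membranes were incubated with test chemical for 1 hour; radioligand binding was measured by filter-based scintillation counting. Primary screen ran in duplicate at 25 uM, with actives followed in concentration series; loss of signal versus DMSO baseline.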

Assay [3] deals with rat Peripheral-type Benzodiazepine Receptor (PBR), Tspo (gene 24230) (UniProt P16257). The experiment in a line: NVS_MP_rPBR: NovaScreen (NVS) Membrane Protein Assay for rat Peripheral-type Benzodiazepine Receptor (PBR) (AID 2283335). The procedure, abridged:
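Radioligand displacement, rat kidney membrane prep, 1 h exposure, filter-based scintillation read; DMSO baseline, loss-of-signal scored. Primary screen at 25 uM in duplicate, actives followed up in concentration series.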

For assay [4], the target named is rat Glutamate, NMDA Agonist Site (GluNMDA), Grin1 (gene 24408) (UniProt P35439). The experiment in a line: NVS_LGIC_rGluNMDA_Agonist: NovaScreen (NVS) Ligand-Gated Ion Channel Assay for rat Glutamate, NMDA Agonist Site (GluNMDA) (AID 2283327). The procedure, abridged:
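Rat forebrain membranes, radioligand binding in the agonist-site protocol; 1 h after dosing; filter-based scintillation counting. Single-concentration duplicate screen at 25 uM, then concentration-response up to 50 uM for actives; gain-of-signal vs DMSO.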

Assay [5] concerns the target rat Gamma-Aminobutyric Acid Type A Receptor, Non-Selective (GABAR-NonSelective), Gabra1 (gene 29705) (UniProt P62813). The experiment in a line: NVS_LGIC_rGABAR_NonSelective: NovaScreen (NVS) Ligand-Gated Ion Channel Assay for rat Gamma-Aminobutyric Acid Type A Receptor, Non-Selective (GABAR-NonSelective) (AID 2283326). The procedure, abridged: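 Radioligand displacement on rat whole-brain extract, 1 h, filter scintillation readout; signal loss fitted versus DMSO. Primary screen in duplicate at 25 uM; hits (e.g. ≥30% inhibition) retested in concentration-response up to 50 uM.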

Assay [6] concerns the target Voltage-gated inwardly rectifying potassium channel KCNH2 (Homo sapiens) (UniProt Q12809). The experiment in a line: NVS_IC_hKhERGCh: NovaScreen (NVS) Ion Channel Assay for human Potassium Channel ERG (KhERGCh) (AID 2283333). An outline of the steps:
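Cell-free radioligand competition binding on hERG protein extracted from CHO cells, read by filter-based scintillation counting 0.75 h after dosing. Primary screen at 25 uM in duplicate, actives followed in concentration series. Signal loss fitted versus DMSO.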

The target in assay [7] is Glutamate receptor ionotropic, kainate 1 (Rattus norvegicus) (UniProt P22756). In words: NVS_IC_rKAR: NovaScreen (NVS) Ion Channel Assay for rat Kainic Acid Receptors (KAR) (AID 2283334; active means hit-call score of the fitted dose curve at least 0.9, where 1 is the maximum; inactive means score below 0.9). The procedure, abridged: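 Radioligand displacement binding using rat forebrain membranes, 1 h incubation, filter-based scintillation counting. Screened in duplicate at 25 uM, with actives retested in concentration-response up to 50 uM; fitted against DMSO.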

Assay [8] addresses human Androgen Receptor (AR), AR (gene 367) (UniProt P10275). In words: NVS_NR_hAR: NovaScreen (NVS) Nuclear Receptor Binding Assay for human Androgen Receptor (AR) (AID 2283332). An outline of the steps: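 Actives from a duplicate 25 uM single-point screen went on to concentration series. Read-out after 20 h was scintillation counting of displaced radioligand in LnCAP extract, with DMSO as baseline.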

Assay [9] has as its target human Serotonin, 5-Hydroxytryptamine Receptor 3 (5HT3), HTR3A (gene 3359) (UniProt P46098). In words: NVS_LGIC_h5HT3: NovaScreen (NVS) Ligand-Gated Ion Channel Assay for human Serotonin, 5-Hydroxytryptamine Receptor 3 (5HT3) (AID 2283325). The procedure, abridged: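 Radioligand displacement binding to human 5-HT3 from HEK293 membranes, read by filter-based scintillation counting after 1 h. Screen at 25 uM in duplicate; chemicals passing threshold were retested in concentration-response up to 50 uM.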

For assay [10], the target named is Small conductance calcium-activated potassium channel protein 1 (Rattus norvegicus) (UniProt P70606). In words: NVS_IC_rKCaCh: NovaScreen (NVS) Ion Channel Assay for rat Potassium Channel, Ca2+ Act., VI (KCaCh) (AID 2283336). An outline of the steps: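 Radioligand binding to rat forebrain membranes, cell-free, read 1 hour after dosing by filter-based scintillation counting. Compounds first run in duplicate at 25 uM, actives then in concentration series; loss of signal vs DMSO indicates displacement.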
Chain of Small conductance calcium-activated potassium channel protein 1 (Rattus norvegicus) (P70606 whole entry, looked up): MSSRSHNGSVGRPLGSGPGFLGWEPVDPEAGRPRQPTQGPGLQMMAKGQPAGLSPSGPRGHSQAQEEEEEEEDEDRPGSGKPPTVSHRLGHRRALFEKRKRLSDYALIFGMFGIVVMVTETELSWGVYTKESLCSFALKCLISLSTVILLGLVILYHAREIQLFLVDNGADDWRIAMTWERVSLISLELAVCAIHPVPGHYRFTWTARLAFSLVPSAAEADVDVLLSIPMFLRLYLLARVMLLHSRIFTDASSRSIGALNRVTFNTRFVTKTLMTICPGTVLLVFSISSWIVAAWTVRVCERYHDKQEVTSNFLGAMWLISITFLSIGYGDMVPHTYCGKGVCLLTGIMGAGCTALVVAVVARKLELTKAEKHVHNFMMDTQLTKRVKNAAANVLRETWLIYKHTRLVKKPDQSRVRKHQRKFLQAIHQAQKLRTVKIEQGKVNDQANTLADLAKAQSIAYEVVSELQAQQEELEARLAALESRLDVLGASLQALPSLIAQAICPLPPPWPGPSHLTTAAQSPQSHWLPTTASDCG

In PubChem BioAssay (EPA / NIEHS) one finds outcome and AC50 data, which are given here for 36 compounds.

Where “and” joins values, the source holds several entries; their conditions need not be identical. Equal values may be shown once. Records with an inconclusive call do not appear. The source holds several records for some structures; these can differ, active in one and inactive in another. Calls of active or inactive are those of the source. How the source made its calls, unless noted: active means hit-call score of the fitted dose curve at least 0.9, where 1 is the maximum; inconclusive means response in the unintended direction; inactive means score below 0.9.

Chain of human Androgen Receptor (AR), AR (gene 367) (P10275 whole entry, looked up): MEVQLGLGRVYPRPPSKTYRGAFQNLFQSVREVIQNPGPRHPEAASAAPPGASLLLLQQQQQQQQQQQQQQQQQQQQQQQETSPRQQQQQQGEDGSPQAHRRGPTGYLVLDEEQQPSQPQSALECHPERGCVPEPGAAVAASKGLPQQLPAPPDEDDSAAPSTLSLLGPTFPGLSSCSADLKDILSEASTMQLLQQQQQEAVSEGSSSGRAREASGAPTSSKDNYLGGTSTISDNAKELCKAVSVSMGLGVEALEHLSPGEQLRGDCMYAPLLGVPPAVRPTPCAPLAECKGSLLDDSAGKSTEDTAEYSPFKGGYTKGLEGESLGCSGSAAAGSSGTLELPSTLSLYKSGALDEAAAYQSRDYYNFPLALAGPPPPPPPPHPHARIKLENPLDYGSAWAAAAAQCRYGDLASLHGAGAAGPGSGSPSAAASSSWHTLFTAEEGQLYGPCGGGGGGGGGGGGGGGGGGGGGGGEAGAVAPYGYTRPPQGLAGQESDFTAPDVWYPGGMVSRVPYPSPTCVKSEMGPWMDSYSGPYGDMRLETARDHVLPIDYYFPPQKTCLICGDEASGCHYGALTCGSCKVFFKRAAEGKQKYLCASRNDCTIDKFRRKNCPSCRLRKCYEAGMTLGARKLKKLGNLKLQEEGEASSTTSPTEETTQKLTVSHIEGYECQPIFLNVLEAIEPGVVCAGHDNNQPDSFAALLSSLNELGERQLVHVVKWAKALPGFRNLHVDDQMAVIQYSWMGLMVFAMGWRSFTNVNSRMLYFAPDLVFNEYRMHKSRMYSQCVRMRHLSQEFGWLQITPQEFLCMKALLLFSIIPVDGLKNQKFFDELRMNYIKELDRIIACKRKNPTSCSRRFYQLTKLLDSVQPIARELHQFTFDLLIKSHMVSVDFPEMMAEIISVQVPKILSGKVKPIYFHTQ
Chain of human Peripheral-type Benzodiazepine Receptor (PBR), TSPO (gene 706) (P30536 whole entry, looked up): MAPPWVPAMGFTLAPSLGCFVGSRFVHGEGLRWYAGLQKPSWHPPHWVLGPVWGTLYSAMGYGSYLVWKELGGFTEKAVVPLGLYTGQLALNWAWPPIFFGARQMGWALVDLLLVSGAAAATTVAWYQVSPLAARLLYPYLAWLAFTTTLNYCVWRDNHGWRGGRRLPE
Chain of rat Peripheral-type Benzodiazepine Receptor (PBR), Tspo (gene 24230) (P16257 whole entry, looked up): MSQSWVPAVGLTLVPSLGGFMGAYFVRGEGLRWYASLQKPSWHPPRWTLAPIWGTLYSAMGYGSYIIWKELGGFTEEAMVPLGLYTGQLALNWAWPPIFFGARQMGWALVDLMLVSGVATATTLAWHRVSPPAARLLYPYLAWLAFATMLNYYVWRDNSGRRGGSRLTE
Chain of rat Gamma-Aminobutyric Acid Type A Receptor, Non-Selective (GABAR-NonSelective), Gabra1 (gene 29705) (P62813 whole entry, looked up): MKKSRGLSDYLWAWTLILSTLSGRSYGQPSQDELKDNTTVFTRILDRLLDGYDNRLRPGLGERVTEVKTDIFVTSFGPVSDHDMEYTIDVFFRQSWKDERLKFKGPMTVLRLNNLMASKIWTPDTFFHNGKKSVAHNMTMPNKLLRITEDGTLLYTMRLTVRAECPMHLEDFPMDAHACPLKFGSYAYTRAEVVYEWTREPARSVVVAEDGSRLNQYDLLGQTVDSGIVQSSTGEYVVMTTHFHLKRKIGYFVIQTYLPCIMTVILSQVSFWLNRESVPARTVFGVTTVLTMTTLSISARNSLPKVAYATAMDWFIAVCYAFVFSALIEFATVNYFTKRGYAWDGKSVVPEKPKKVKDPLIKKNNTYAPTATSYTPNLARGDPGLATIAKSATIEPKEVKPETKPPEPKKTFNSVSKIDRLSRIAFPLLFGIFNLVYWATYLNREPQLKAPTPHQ
Chain of rat Thyrotropin Releasing Hormone Receptor (TRH), Trhr (gene 25570) (Q01717 whole entry, looked up): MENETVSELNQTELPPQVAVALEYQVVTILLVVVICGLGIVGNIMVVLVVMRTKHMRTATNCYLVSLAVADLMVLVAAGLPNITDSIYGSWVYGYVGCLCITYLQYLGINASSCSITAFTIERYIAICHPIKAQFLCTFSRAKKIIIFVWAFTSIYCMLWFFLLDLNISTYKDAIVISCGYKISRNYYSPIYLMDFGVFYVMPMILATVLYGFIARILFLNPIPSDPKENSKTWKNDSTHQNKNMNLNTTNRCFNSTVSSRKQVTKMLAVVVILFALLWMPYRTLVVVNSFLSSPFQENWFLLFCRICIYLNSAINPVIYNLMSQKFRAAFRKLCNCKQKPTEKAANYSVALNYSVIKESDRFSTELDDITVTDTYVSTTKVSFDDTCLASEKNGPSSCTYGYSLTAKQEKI
Chain of Voltage-gated inwardly rectifying potassium channel KCNH2 (Homo sapiens) (Q12809 whole entry, looked up): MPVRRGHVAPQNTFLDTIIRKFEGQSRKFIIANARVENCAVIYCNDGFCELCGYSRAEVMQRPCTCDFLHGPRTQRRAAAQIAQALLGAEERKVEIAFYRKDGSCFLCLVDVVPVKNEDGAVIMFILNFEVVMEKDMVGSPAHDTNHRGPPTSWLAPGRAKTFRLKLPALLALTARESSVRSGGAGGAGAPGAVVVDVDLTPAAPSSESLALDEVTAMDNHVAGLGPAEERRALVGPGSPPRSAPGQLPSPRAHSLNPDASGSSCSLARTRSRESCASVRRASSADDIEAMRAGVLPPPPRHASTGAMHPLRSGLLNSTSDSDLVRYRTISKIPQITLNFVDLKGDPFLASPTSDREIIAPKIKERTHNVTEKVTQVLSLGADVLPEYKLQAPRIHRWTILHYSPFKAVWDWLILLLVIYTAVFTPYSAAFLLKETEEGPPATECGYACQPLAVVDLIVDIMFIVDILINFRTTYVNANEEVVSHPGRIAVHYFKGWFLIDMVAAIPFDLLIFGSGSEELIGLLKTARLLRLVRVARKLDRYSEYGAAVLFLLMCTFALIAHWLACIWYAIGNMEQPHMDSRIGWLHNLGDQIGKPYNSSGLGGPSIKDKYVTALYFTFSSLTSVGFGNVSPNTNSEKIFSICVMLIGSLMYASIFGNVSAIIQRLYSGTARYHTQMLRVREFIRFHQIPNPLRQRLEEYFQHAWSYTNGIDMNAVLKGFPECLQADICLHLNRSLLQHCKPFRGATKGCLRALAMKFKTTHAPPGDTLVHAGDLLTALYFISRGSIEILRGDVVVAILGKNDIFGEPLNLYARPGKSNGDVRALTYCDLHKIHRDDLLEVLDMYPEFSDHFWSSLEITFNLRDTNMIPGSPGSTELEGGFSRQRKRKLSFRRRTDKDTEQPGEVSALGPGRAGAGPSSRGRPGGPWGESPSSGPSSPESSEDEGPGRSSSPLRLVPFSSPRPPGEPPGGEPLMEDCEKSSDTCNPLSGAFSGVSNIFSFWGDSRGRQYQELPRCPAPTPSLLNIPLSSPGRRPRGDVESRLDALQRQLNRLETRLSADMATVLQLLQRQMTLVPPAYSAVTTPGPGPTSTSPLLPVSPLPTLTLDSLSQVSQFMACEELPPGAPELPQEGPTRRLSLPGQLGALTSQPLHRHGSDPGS
Chain of human Serotonin, 5-Hydroxytryptamine Receptor 3 (5HT3), HTR3A (gene 3359) (P46098 whole entry, looked up): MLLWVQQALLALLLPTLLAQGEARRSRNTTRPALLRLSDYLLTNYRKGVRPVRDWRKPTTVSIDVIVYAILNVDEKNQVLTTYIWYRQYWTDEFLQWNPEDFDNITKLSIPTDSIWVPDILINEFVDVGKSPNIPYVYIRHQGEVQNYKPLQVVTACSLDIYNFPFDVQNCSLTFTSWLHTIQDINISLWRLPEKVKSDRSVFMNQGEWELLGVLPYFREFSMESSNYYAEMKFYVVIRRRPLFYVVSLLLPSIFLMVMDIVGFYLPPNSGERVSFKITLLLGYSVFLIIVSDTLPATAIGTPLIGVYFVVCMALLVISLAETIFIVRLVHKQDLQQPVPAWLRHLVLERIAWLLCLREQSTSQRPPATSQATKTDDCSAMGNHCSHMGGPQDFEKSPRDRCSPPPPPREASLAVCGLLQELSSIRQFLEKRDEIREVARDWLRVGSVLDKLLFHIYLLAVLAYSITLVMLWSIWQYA

Take `COC(=O)c1ccccc1S(=O)(=O)NC(=O)Nc1nc(OC(F)F)cc(OC(F)F)n1`: the outcome in [1] was inactive.

As to `CCCCOCCOCCOCc1cc2c(cc1CCC)OCO2`, the AC50 is 26.9 µM (active) in assay [2] and 12.3 µM (active) in [3].

With `CN(C)C(=O)Nc1ccc(Cl)c(Cl)c1`, the AC50 in [2] was 19.9 µM (active); in [3], 8.92 µM (active).

As for `CCOC(=O)NCCOc1ccc(Oc2ccccc2)cc1`, in assay [2], the call was inactive.

For the compound `COC(=O)c1ccccc1C(=O)O`, the result in assay [2] was inactive.

For `CCOC(=O)COc1cc(-n2ncc(C(F)(F)F)c(C)c2=O)c(F)cc1Cl`, the AC50 in assay [3] is 0.806 µM (active).

With `CC(=O)S[C@@H]1CC2=CC(=O)CC[C@]2(C)[C@H]2CC[C@@]3(C)[C@@H](CC[C@@]34CCC(=O)O4)[C@H]12`, the compound was called inactive in [4], in assay [1] and in assay [2].

In the case of `N#CSCSc1nc2ccccc2s1`, in assay [3], the AC50 was 11.1 µM (active) and 9.24 µM (active).

For the compound `CCCCOC(=O)[C@@H](C)Oc1ccc(Oc2ccc(C(F)(F)F)cn2)cc1`, the result in assay [2] and in [3] was inactive.

Consider `S=C([S-])NCCNC(=S)[S-].[Mn+2]`, for which the compound was classed as inactive in assay [4] and in [2]. Further, in assay [3], the AC50 is 15.3 µM (active).

`COC(=O)CSc1cc(N=c2sc(=O)n3n2CCCC3)c(F)cc1Cl`: the compound was classed as inactive in assay [5], in assay [2] and in assay [3].

Consider `CC1(C)C(C=C(Cl)Cl)C1C(=O)OCc1cccc(Oc2ccccc2)c1` (stereo not given), for which the outcome in assay [1] and in assay [3] was inactive. Also, in assay [2], the AC50 was 40.2 µM (active).

For `Cc1nn(C)c(Oc2ccccc2)c1C=NOCc1ccc(C(=O)OC(C)(C)C)cc1`, the call in assay [6] was inactive.

In the case of `CCCCCOC(=O)COc1cc(N2C(=O)C3=C(CCCC3)C2=O)c(F)cc1Cl`, the values for the AC50 in [2] and in [3] were 2.72 µM (active) and 1.23 µM (active), respectively.

For `O=C(c1ccccc1)C1CCCCC1`, the compound was classed as inactive in assay [1].

Consider `C=CCOC(Cn1ccnc1)c1ccc(Cl)cc1Cl` (stereo not given), for which the AC50 in assay [1] is 17 µM (active); in assay [2], 10.6 µM (active); in assay [6], 12.5 µM (active); in [3] it was 8.58 µM (active). Besides, the outcome in [7] was inactive.

In the case of `Oc1ccc(C(c2ccc(O)cc2)C(Cl)(Cl)Cl)cc1`, the result in assay [2] was inactive. In addition, the AC50 in assay [3] was 4.65 µM (active).

Take `c1ccc(Nc2ccccc2)cc1`: the compound was called inactive in assay [5].

Turning to `CCCCCCC(C)OC(=O)COc1nc(F)c(Cl)c(N)c1Cl` (stereo not given), the compound was called inactive in [2]. Also, the AC50 in assay [3] was 3.75 µM (active).

`CCCN(CCC)C(=O)SCC`: the compound was classed as inactive in [2], in [8] and in assay [3]. Also, the AC50 in [3] is 25 µM (active).

In the case of `O=C(c1ccc(O)cc1O)c1ccc(O)cc1O`, the result in [1] was inactive. Also, in [8], the half-maximal activity concentration (AC50) is 1.39 µM (active).

With `S=C(S)NCCNC(=S)S.[Mn+2].[S-]C([S-])=NCCN=C([S-])[S-].[Zn+2]`, the compound was called inactive in [4] and in assay [3]. In assay [2], the AC50 was 9.51 µM (active) and 4.71 µM (active) and 3.45 µM (active).

Take `CC(C)(c1ccc(O)cc1)c1ccc(O)cc1`: the outcome in assay [9], in assay [2], in assay [8] and in assay [3] was inactive. Besides, the AC50 in [4] was 19.7 µM (active) and 25.4 µM (active) and 15 µM (active); in assay [8], 9.86 µM (active) [middle of 4 runs]; in assay [3], 6.73 µM (active) and 25 µM (active).

Consider `COc1nc(C)nc(NC(=O)NS(=O)(=O)c2ccccc2OCCCl)n1`, for which the result in assay [2] was inactive. The AC50 in assay [3] was 21.8 µM (active) and 9.77 µM (active).

For the compound `CCCCC(CC)CN1C(=O)C2C3C=CC(C3)C2C1=O` (stereo not given), the result in assay [1] and in [2] was inactive.

Regarding `CSC(=O)c1cccc2nnsc12`, in [8], the call was inactive.

`C[C@]12CC[C@@H]3c4ccc(O)cc4C[C@@H](CCCCCCCCCS(=O)CCCC(F)(F)C(F)(F)F)[C@H]3[C@@H]1CC[C@@H]2O` (stereo not given in full): the call in assay [1], in assay [2], in assay [8] and in assay [10] was inactive.

As to `CCOC(=O)C(C)Oc1ccc(Oc2cnc3cc(Cl)ccc3n2)cc1` (stereo not given), the call in [5] was inactive.

Take `CCNc1nc(N)nc(Cl)n1`: the compound was called inactive in assay [2] and in [3].

For the compound `CCN(CC)C(=O)c1cccc(C)c1`, the AC50 in [2] was 20.1 µM (active); in [3], 8.73 µM (active).

On to `CC(C)CCCCCCc1ccc(O)cc1`, for which the call in assay [2] was inactive.

Regarding `CCCCC(CC)COC(=O)c1ccccc1C(=O)O` (stereo not given), the half-maximal activity concentration (AC50) in assay [2] was 39.2 µM (active). Besides, the call in [3] was inactive.

With `C#CCOC(=O)[C@@H](C)Oc1ccc(Oc2ncc(Cl)cc2F)cc1`, the outcome in assay [3] was inactive.

For `CC(C)(C)[C@@H](O)[C@@H](Cc1ccc(Cl)cc1)n1cncn1`, in assay [4], the outcome was inactive.

On to `N[C@@H](Cc1cc(I)c(Oc2ccc(O)c(I)c2)c(I)c1)C(=O)O`, for which the AC50 in [3] is 9.05 µM (active) and 6.01 µM (active) and 8.66 µM (active).

For the compound `CC(=O)[C@H]1CC[C@H]2[C@@H]3CCC4=CC(=O)CC[C@]4(C)[C@H]3CC[C@]12C`, in assay [2], the AC50 was 1.75 µM (active) and 1.51 µM (active) and 4.64 µM (active). For the same compound, in assay [10], the result was inactive.

Usually AC50 stands for the midpoint of the concentration-response curve, whichever way the signal moves.
